Data published in PubChem BioAssay (NCI).
About 83,000 compounds went through this panel and 20% of them were active in at least one assay; those are over-represented in the sample as a whole.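 Percent growth is the endpoint: 0 to 100 indicates growth inhibition (40 means 60% inhibition), 0 means no net growth, and negative values indicate cell death.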 A number with no mark means an inactive call. Calls of active or inactive are those of the source. How the source made its calls: active means growth percent below 10; inactive means the rest.

Assays:
Assay in all cases: NCI-60 one-dose screen, 48 h (100 = growth as untreated, 0 = no growth, -100 = all killed)
DU-145 prostate = conditions: 10 µM unless noted
K-562 leukemia = conditions: 10 µM unless noted
MALME-3M melanoma = conditions: 10 µM unless noted
SF-295 CNS = conditions: 10 µM unless noted
UACC-257 melanoma = conditions: 10 µM unless noted
HCT-15 colon = conditions: 10 µM
HT29 colon = conditions: 10 µM unless noted
SNB-75 CNS = conditions: 10 µM unless noted
SNB-19 CNS = conditions: 10 µM unless noted
PC-3 prostate = conditions: 10 µM unless noted
LOX IMVI melanoma = conditions: 10 µM unless noted
CAKI-1 renal = conditions: 10 µM unless noted
A498 renal = conditions: 10 µM unless noted
HL-60(TB) leukemia = conditions: 10 µM unless noted
MOLT-4 leukemia = conditions: 10 µM
T-47D breast = conditions: 10 µM unless noted
BT-549 breast = conditions: 10 µM
HCC-2998 colon = conditions: 10 µM unless noted
RXF 393 renal = conditions: 10 µM unless noted
SK-MEL-5 melanoma = conditions: 10 µM unless noted

Row | SMILES | growth (DU-145 prostate) | growth (K-562 leukemia) | growth (MALME-3M melanoma) | growth (SF-295 CNS) | growth (UACC-257 melanoma) | growth (HCT-15 colon) | growth (HT29 colon) | growth (SNB-75 CNS) | growth (SNB-19 CNS) | growth (PC-3 prostate) | growth (LOX IMVI melanoma) | growth (CAKI-1 renal) | growth (A498 renal) | growth (HL-60(TB) leukemia) | growth (MOLT-4 leukemia) | growth (T-47D breast) | growth (BT-549 breast) | growth (HCC-2998 colon) | growth (RXF 393 renal) | growth (SK-MEL-5 melanoma)
1 | CCC[CH2][Sn]([CH2]CCC)([CH2]CCC)[O]C(=O)CC | -97.7% (active) | -30.2% (active) | -75.8% (active) | -81.4% (active) | -94.2% (active) | -72.9% (active) | -81.2% (active) | -99.6% (active) | -75.6% (active) | -92.7% (active) | -83.3% (active) | -95.2% (active) | -96.4% (active) | -1.98% (active) | 7.41% (active) | -74.4% (active) | -98.5% (active) | -94.5% (active) | – | –
2 | O=[As]c1ccc(C(=O)c2ccc(Oc3ccccc3)cc2)cc1 (stereo not given) | -94% (active) | -17.8% (active) | -66.2% (active) | -65.1% (active) | -99.4% (active) | -78.3% (active) | -77.6% (active) | -92% (active) | -97.4% (active) | -61.4% (active) | -91.2% (active) | -53.7% (active) | -97.7% (active) | -23.4% (active) | -25.2% (active) | -47.2% (active) | -98.8% (active) | -93.9% (active) | -100% (active) | -100% (active)
3 | COC(C)(C)CCC[C@H](C)C/C=C/C(C)=C/C(=O)OC(C)C | 113% | 85.3% | 85.9% | 98.2% | 101% | 101% | 88% | 118% | 109% | 88.7% | 92.9% | 85.4% | 110% | 79.8% | 90% | 75.7% | 103% | 101% | 104% | –
4 | O=CC(Br)C(Br)c1ccccc1 (stereo not given) | 77% | 41.2% | 82.6% | 97.9% | 93.8% | 78.1% | 71.4% | – | 96% | 94.7% | 56.2% | 92.9% | 102% | 26.3% | 16.6% | 37.2% | 99.7% | 106% | 86.8% | 89.9%
5 | Cc1cc(C)nc(C)c1.[Cl][Hg][Cl] | 102% | 83.6% | 92.8% | 94.9% | 93.8% | 101% | 95.7% | 96% | 104% | 95.4% | 80.2% | 96.4% | 120% | 93.7% | 92% | 81.8% | 100% | 114% | 124% | 106%
6 | CC1(C)N=C(N)N=C(N)N1c1cccc(C(=O)Nc2cccc(S(=O)(=O)F)c2)c1 | 114% | 118% | 88.9% | 84.9% | 93.9% | – | 109% | 80.2% | 97.3% | 97.1% | 99.7% | 98.8% | 73.9% | 103% | 112% | 84% | 107% | 98.5% | 92.2% | 99.8%
7 | CO[C@@H](c1ccccc1Cl)[C@H](C)OC(N)=O | 106% | 104% | 93.5% | 95.8% | 91.7% | 96.9% | 106% | 70.8% | 96.7% | 98.1% | 98.1% | 92.1% | 96.3% | 106% | 107% | 101% | 97.2% | 91.5% | 113% | 98.7%
8 | Fc1ccc(C2=NN(c3ccccc3)C(c3sc(N(CCCl)CCCl)nc3Cl)C2)cc1 (stereo not given) | 109% | 69.8% | 102% | 85.5% | 86.7% | 94.3% | 81.2% | 68.7% | 95.6% | 68.2% | 83.2% | 62.2% | 92.4% | 103% | 65.4% | 61.5% | 99.5% | 103% | 102% | 83.2%
